In PubChem BioAssay (NCI):
The panel holds about 79,000 compounds, 15% with a hit somewhere; the sample as a whole holds those more often. Calls of active or inactive are those of the source. No stated cut-off is given here; in the data, active means growth inhibition above about 70%; inactive means the rest.

Key:
[1] = NCI Yeast Anticancer Drug Screen. Data for the rad52 strain (AID 147);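 further: 0% = growth of vehicle-treated control cultures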; conditions: S. cerevisiae rad52 mutant growth inhibition, stronger effect = higher value
How it was run: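 Measured: yeast growth inhibition. System: strain with a defined DNA damage repair alteration. Reference: vehicle-treated control cultures.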

[2] = NCI Yeast Anticancer Drug Screen. Data for the rad50EPP+ strain (AID 151);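 further: 0% = growth of vehicle-treated control cultures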; conditions: S. cerevisiae rad50 mutant strain, stronger effect = higher value
How it was run: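 One strain with a rad50 alteration (rad50EPP+) was compound-treated, its growth then compared to that of vehicle controls.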

[3] = NCI Yeast Anticancer Drug Screen. Data for the mgt1 strain (AID 153); conditions: S. cerevisiae mgt1 mutant growth inhibition, stronger effect = higher value
How it was run: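 After exposure of the mgt1 yeast mutant to compound, growth was measured and reported as inhibition compared with vehicle controls.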

[4] = NCI Yeast Anticancer Drug Screen. Data for the rad50 strain (AID 155);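 further: 0% = growth of vehicle-only cultures of the same strain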; conditions: S. cerevisiae rad50 strain growth inhibition, stronger effect = higher value
How it was run: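 DNA repair mutant yeast, compound exposure, growth read-out; inhibition is taken relative to vehicle.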

[5] = NCI Yeast Anticancer Drug Screen. Data for the mec2-1 strain (AID 157); conditions: S. cerevisiae mec2-1 strain, stronger effect = higher value
How it was run: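 Test agents were screened against the mec2-1 yeast strain, with defined DNA repair or cell cycle alteration. Growth was scored as inhibition against vehicle-only controls.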

[6] = NCI Yeast Anticancer Drug Screen. Data for the rad14 strain (AID 159);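 further: 0% = growth of vehicle-treated control cultures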; conditions: S. cerevisiae rad14 strain growth inhibition, stronger effect = higher value
How it was run: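 DNA repair-defective yeast, compound-exposed; % growth inhibition derived by comparison with vehicle-treated controls.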

[7] = NCI Yeast Anticancer Drug Screen. Data for the sgs1 mgt1 strain (AID 161);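 further: 0% = growth of cultures given vehicle only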; conditions: S. cerevisiae sgs1 mgt1 strain, stronger effect = higher value
How it was run: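 Genetically altered yeast, compound exposure, growth inhibition relative to vehicle.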

[8] = NCI Yeast Anticancer Drug Screen. Data for the CLN2oe strain (AID 163);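 further: 0% = growth of vehicle-only control cultures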; conditions: S. cerevisiae CLN2oe strain, stronger effect = higher value
How it was run: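 Here, growth inhibition in a cell-cycle-altered yeast strain after compound exposure was quantified against vehicle control growth.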

[9] = NCI Yeast Anticancer Drug Screen. Data for the cln2 rad14 strain (AID 165);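 further: 0% = growth equal to vehicle treated cultures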; conditions: S. cerevisiae cln2 rad14 strain, stronger effect = higher value
How it was run: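 Growth of compound-exposed yeast (cln2 rad14 genotype) measured and expressed as inhibition relative to vehicle.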

[10] = NCI Yeast Anticancer Drug Screen. Data for the bub3 strain (AID 167); conditions: S. cerevisiae bub3 mutant strain, stronger effect = higher value
How it was run: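 In this screen, a yeast mutant lacking normal mitotic checkpoint function is challenged with compound. Relative growth versus vehicle gives the inhibition value.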

[11] = NCI Yeast Anticancer Drug Screen. Data for the wt2 strain (AID 169);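 further: 0% = growth of vehicle-treated yeast cultures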; conditions: S. cerevisiae wt2 strain growth inhibition, stronger effect = higher value
How it was run: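 Genetically defined yeast strains from a DNA-repair/cell-cycle panel were used. Compound-exposed yeast growth was measured, and the inhibition was calculated relative to vehicle treatment.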

[12] = NCI Yeast Anticancer Drug Screen. Data for the mlh1 strain (AID 171);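 further: 0% = growth of vehicle-treated control cultures of the same strain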; conditions: S. cerevisiae mlh1 strain growth inhibition, stronger effect = higher value
How it was run: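 Here the genetically defined yeast mutant is grown with each compound, and the extent to which its growth falls below that of vehicle-exposed cells is reported.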

[13] = NCI Yeast Anticancer Drug Screen. Data for the sgs1 strain (AID 173);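 further: 0% = growth of vehicle-only control cultures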; conditions: S. cerevisiae sgs1 mutant, stronger effect = higher value
How it was run: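 Relative growth inhibition, referenced to vehicle, was determined in a yeast strain with a defined alteration affecting DNA damage repair or cell cycle control after compound exposure.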

[14] = NCI Yeast Anticancer Drug Screen. Data for the mlh1 rad18 strain (AID 175); conditions: S. cerevisiae mlh1 rad18 strain growth inhibition, stronger effect = higher value
How it was run: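 In this whole-cell yeast screen, a strain with altered DNA damage repair is challenged with compound, and its growth is measured against matched vehicle-treated controls.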

[15] = NCI Yeast Anticancer Drug Screen. Data for the rad18 strain (AID 177); conditions: S. cerevisiae rad18 mutant growth inhibition, stronger effect = higher value
How it was run: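 Screen uses a yeast strain with a defined lesion in DNA damage repair; compound effect is read as loss of growth compared to untreated vehicle cultures.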

[16] = NCI Yeast Anticancer Drug Screen. Data for the wt1 strain (AID 149);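 further: 0% = growth of vehicle-treated wt1 cultures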; conditions: S. cerevisiae wt1 strain (SPY 50644) growth inhibition, stronger effect = higher value
How it was run: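 wt1 strain grown with compound or vehicle; inhibition taken from the growth difference.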

[17] = at 5.0 µM (retest, dose inferred, filed as 0.5)
[18] = at 50.0 µM (retest, dose inferred, filed as 5.0)

Measured: growth inhibition

COc1ccc(C(OCC2OC(n3cnc4c(=O)n(Cc5ccccc5[N+](=O)[O-])nnc43)C(O)C2O)(c2ccccc2)c2ccc(OC)cc2)cc1 (stereo not drawn)
active: [4]; at 50.0 µM 89.2% | [5]; at 50.0 µM 91.4% | [7]; [18] 97% | [7]; at 50.0 µM 91.6% | [9]; [18] 88% | [9]; at 50.0 µM 88.7% | [10]; [18] 96% | [10]; at 50.0 µM 89.4% | [14]; at 50.0 µM 89.5%
inactive: [1]; at 1.2 µM 12% | [1]; at 3.7 µM 16% | [1]; at 11.0 µM 18% | [1]; at 33.0 µM 19% | [1]; at 100.0 µM 15% | [2]; at 1.2 µM 8% | [2]; at 3.7 µM 8% | [2]; at 11.0 µM -5% | [2]; at 33.0 µM -7% | [2]; at 100.0 µM -15% | [3]; at 1.2 µM 9% | [3]; at 3.7 µM 5% | [3]; at 11.0 µM 20% | [3]; at 33.0 µM 25% | [3]; at 100.0 µM 20% | [4]; at 1.2 µM 22% | [4]; at 3.7 µM 24% | [4]; [17] 17% | [4]; at 11.0 µM 26% | [4]; at 33.0 µM 18% | [4]; [18] 35% | [4]; at 100.0 µM 17% | [5]; at 1.2 µM 14% | [5]; at 3.7 µM 13% | [5]; [17] 14% | [5]; at 11.0 µM 15% | [5]; at 33.0 µM 22% | [5]; [18] 33% | [5]; at 100.0 µM 9% | [6]; at 1.2 µM -23% | [6]; at 3.7 µM -22% | [6]; at 11.0 µM -25% | [6]; at 33.0 µM -28% | [6]; at 100.0 µM -31% | [7]; [17] 0% | [8]; at 1.2 µM 9% | [8]; at 3.7 µM -4% | [8]; at 11.0 µM -7% | [8]; at 33.0 µM 11% | [8]; at 100.0 µM -3% | [9]; [17] 2% | [10]; at 1.2 µM 32% | [10]; at 3.7 µM 26% | [10]; [17] 7% | [10]; at 11.0 µM 23% | [10]; at 33.0 µM 26% | [10]; at 100.0 µM 14% | [11]; at 1.2 µM 1% | [11]; at 3.7 µM -4% | [11]; at 11.0 µM 6% | [11]; at 33.0 µM 13% | [11]; at 100.0 µM 6% | [12]; at 1.2 µM -8% | [12]; at 3.7 µM -2% | [12]; at 11.0 µM -2% | [12]; at 33.0 µM 3% | [12]; at 100.0 µM -4% | [13]; at 1.2 µM -10% | [13]; at 3.7 µM -20% | [13]; at 11.0 µM -10% | [13]; at 33.0 µM -5% | [13]; at 100.0 µM 8% | [14]; [17] 21% | [14]; [18] 23% | [15]; at 1.2 µM 28% | [15]; at 3.7 µM 27% | [15]; at 11.0 µM 33% | [15]; at 33.0 µM 37% | [15]; at 100.0 µM 32%

O=[N+]([O-])c1cc[n+]([O-])c(Cl)c1
inactive: [1]; at 1.2 µM 1% | [1]; at 3.7 µM 12% | [1]; at 11.0 µM 10% | [16]; at 1.2 µM -17% | [16]; at 3.7 µM -26% | [16]; at 11.0 µM -19% | [3]; at 1.2 µM 12% | [3]; at 3.7 µM -4% | [3]; at 11.0 µM 24% | [4]; at 1.2 µM 1% | [4]; at 3.7 µM 9% | [4]; [17] 9% | [4]; at 11.0 µM 28% | [5]; at 1.2 µM 5% | [5]; at 3.7 µM 15% | [5]; [17] -3% | [5]; at 11.0 µM 26%
active: [1]; at 33.0 µM 82% | [1]; at 100.0 µM 98% | [16]; at 33.0 µM 100% | [16]; at 100.0 µM 99% | [3]; at 33.0 µM 99% | [3]; at 100.0 µM 99% | [4]; at 33.0 µM 100% | [4]; [18] 99% | [4]; at 50.0 µM 99.5% | [4]; at 100.0 µM 100% | [5]; at 33.0 µM 100% | [5]; [18] 99% | [5]; at 50.0 µM 99.7%
